Source: PubChem BioAssay AID927 (National Center for Advancing Translational Sciences (NCATS), 2007)
The whole screen tested about 60,000 compounds, of which about 65 (0.1%) were called active. Calls follow the shape of the dose curve; as a rule, active = well fitted inhibition curve with a large enough effect; inconclusive = small, poorly fitted or top-dose-only effect; inactive = no such curve, though single readings can be large or run the other way. What follows is part of a selection rich in actives, with near analogues and random picks from the rest.

Each molecule was assayed against Ubiquitin carboxyl-terminal hydrolase 2 (Homo sapiens) (UniProt O75604) (assay: qHTS Assay for Inhibitors of Ubiquitin-specific Protease USP2a). Conditions: USP2a enzymatic assay; Potency: qHTS inhibition; series mostly up to 38.3 µM; activity change, negative = inhibition: at the top concentration.
In short: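 USP2 core (20nM final) preincubated 30 min RT with compound, then Ub-PLA2 20nM and NBD C6-HPC 20uM final added; buffer 20mM Tris-HCl pH 8.0, 2mM CaCl2. Fluorescence Ex 460/Em 535 read at 0 and 2.5 h; normalized to NEM.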
Also: nearly all actives have a fitted effect of over 60% in size.
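For activity change, negative = inhibition in this document: plate controls were DMSO for no effect and NEM full inhibition control for full effect.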
Potency is read from the fitted curve at half-maximal effect.

Chain of Ubiquitin carboxyl-terminal hydrolase 2 (Homo sapiens) (O75604 whole entry, looked up): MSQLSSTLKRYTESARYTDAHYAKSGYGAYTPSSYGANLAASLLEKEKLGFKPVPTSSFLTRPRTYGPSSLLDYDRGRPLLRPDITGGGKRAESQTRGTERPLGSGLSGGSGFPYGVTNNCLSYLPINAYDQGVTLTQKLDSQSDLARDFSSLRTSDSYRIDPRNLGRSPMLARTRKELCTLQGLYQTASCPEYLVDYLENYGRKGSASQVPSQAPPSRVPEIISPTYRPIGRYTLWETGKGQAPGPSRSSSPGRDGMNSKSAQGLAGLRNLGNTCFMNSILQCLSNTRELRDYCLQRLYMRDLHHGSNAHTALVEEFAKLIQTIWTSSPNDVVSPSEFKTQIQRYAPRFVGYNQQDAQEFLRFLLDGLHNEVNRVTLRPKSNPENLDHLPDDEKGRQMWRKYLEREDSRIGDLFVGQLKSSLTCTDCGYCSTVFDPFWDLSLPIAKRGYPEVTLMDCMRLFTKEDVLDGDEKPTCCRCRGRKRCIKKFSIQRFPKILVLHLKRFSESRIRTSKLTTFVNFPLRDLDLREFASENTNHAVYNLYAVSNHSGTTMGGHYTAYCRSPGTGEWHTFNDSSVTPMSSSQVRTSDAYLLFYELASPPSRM

Activity change, negative = inhibition, inactive:
S=C1SCN(CCN2CCOCC2)CN1Cc1ccccc1 -1.7%
COc1ccc(-c2ccc(-c3noc(-c4ccncc4)n3)c(OC)n2)cc1 21.4%
CCOC(=O)CSc1nc2c(c(=O)n(Cc3ccccc3Cl)c(=O)n2C)n1C -0.387%
COC(=O)CC1C(C)(C)C(OC(C)=O)C2CC3=C4CC(=O)OC(c5ccoc5)[C@]4(C)CCC3[C@@]1(C)C2=O (stereo partly drawn) 31.6%
CC1OC(OCC2OC(Oc3c(-c4ccc(O)c(O)c4)oc4cc(O)cc(O)c4c3=O)C(O)C(O)C2O)[C@@H](O)C(O)C1O (stereo partly drawn) -9.16%
O=C(c1cc(C(F)(F)F)cc(C(F)(F)F)c1)N1CCC2(CCCN(Cc3ccncc3)C2)CC1 53.1%
O/N=C1\CC2(Cc3nonc31)OCCO2 -8.23%
O=C(NCc1ccc(Cl)c(Cl)c1)c1cccnc1 8.48% [at 7.66 µM]
CCOc1c(N2CCCCC2)c(=O)c1=O -9.98%
Oc1ccc2c(c1)OCC1c3cc4c(cc3OC21)OCO4 (stereo not drawn) -11.2%
COc1cccc(C2/C(=C(/O)c3ccc(F)cc3)C(=O)C(=O)N2CCN(C)C)c1 (stereo not drawn) 4.13% [at 7.66 µM]
CCN(Cc1ccncc1)C(=O)c1cccc(S(=O)(=O)N2CCOCC2)c1 -1.77%
CC(C)NC(=O)N1CC[C@@]2(CCCN(C(=O)c3cccn3C)C2)C1 15.7%
CC(=NCc1ccco1)C1=C(O)c2ccccc2C1=O 9.53%
Cc1cc(C)c(C#N)c(SCc2ccc3c(c2)OCO3)n1 -11.2%
CCOC(=O)C1C(=O)OC2(CCCC2)C1C(=O)OCC (stereo not drawn) 2.95%
O=C(Nc1cccc(F)c1)N1CC2(CCN(C(=O)c3csnn3)CC2)C1 12.9%
CN1C(=O)C[C@H](c2ccccc2)C1=O -7.44% [at 17.1 µM]
CC1(C)C=CC(=O)[C@]2(C)C1CC(=O)[C@]1(C)C2CC[C@@]2(C)C(c3ccoc3)OC(=O)C3OC321 (stereo partly drawn) 44.8%
C=C(C)C1CC=C(CO)CC1 (stereo not drawn) -3.8%
COc1ccc(C2C(C#N)=C(N)Oc3n[nH]c(C)c32)cc1CN1CCN(c2ccc(F)cc2)CC1 (stereo not drawn) 11%
Cn1c(=O)c2cn(-c3cccc4ccccc34)cc2n(C)c1=O 25.7%
CN1CCCc2cc(C#N)c(=O)[nH]c21 2.48% [at 7.66 µM]
O=C1NC(c2cc3c(cc2Cl)OCO3)Oc2ccccc21 (stereo not drawn) -4.27%
O=C(NCCSc1ccccc1)c1ccco1 4.74%
Cc1nc2nc(COc3ccccc3)[nH]n2c(=O)c1C -5.15%
CCC12CN3CC(CC)(CN(C1)C31C(=O)N(C)c3ccc(C)cc31)C2=O (stereo not drawn) 0.969%

Potency, active:
CC[C@@H]1Cc2cc(O)ccc2C2=C1c1ccc(O)cc1C[C@H]2CC 25.1 µM
